Pf growth 96h = inhibits malaria parasite growth, 96 h. P. falciparum luciferase reporter growth, 96 h. Potency, µM (titrated, usually from 28.7 µM), without a hit: top-dose activity change, negative = inhibition, most hits filed as inhibitors. 320,000 compounds, 6.9% hits; note: potency is the fitted concentration of half-maximal effect; % is set by controls: 0 for no effect and ±100 for the full control effect
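Erythrocytes infected with luciferase-expressing P. falciparum were dispensed at 2% hematocrit and 0.05% parasitemia (final), then incubated with compounds 96 hours at 37 C in 5% CO2. Luminescence after detection reagent addition reported growth.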
CHX counter = counter-screen for Shiga toxin inhibitors: cycloheximide protein synthesis inhibition; cell reporter, cycloheximide protein synthesis inhibition counterscreen; max response, %; 300,000 compounds, 12% hits; AID 2314; in the data active = max response mostly above about 13%, no sharp cut-off; inactive = mostly below about 14%; note: read at 38.3 µM for the half of the compounds with a filed dose; 0% is about no effect
HCV inhibitor = HCV inhibition | Huh7.5.1 HCVcc-Cre infection, luciferase reporter, 44 h | Potency, µM (highest dose often 41.8 µM), inactives show at the highest dose activity change, negative = inhibition, usual class: inhibitors | 340,000 compounds, 3.4% hits; note: potency is the fitted concentration of half-maximal effect; % is set by controls: 0 for no effect and ±100 for the full control effect
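Infectious HCV cell culture screen: compound-treated cells (1,000/well, pre-plated 4 h) are infected with HCVcc-Cre at roughly 0.5 moi and grown 44 h. Infection is quantified by luciferase signal after 15 min substrate incubation at room temperature.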
Shiga inhibitor = blocks Shiga toxin action in Vero cells; Vero cells, Shiga toxin protein synthesis inhibition reporter; inhibition, % at 38.7 µM; 290,000 compounds, 9.2% hits; AID 2315; in the data active = inhibition mostly above about 28%, no sharp cut-off; inactive = mostly below about 43%; note: 0% is about no effect
AMA1 RON2 block = AMA1-RON2 (P. falciparum) interaction inhibition; AlphaScreen AMA1-biotinylated RON2 peptide binding; Potency, µM (highest dose often 58.2 µM), for inactives: at the highest dose activity change, negative = inhibition, actives largely listed as inhibitors; 360,000 compounds, 0.2% hits; AID 720542;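 note: potency is the fitted concentration of half-maximal effect; 0% = vehicle wells and -100% = peptide control; nearly all actives have a fitted effect of over 45% in size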
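AMA1 (3D7) with his tag at 25 nM final met compounds first, then biotinylated RON2 peptide at 25 nM; detection used donor plus acceptor beads, 10 µg/mL apiece, read by AlphaScreen after 30 min at room temperature.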
Pf growth 48h = P. falciparum growth inhibition at 48 hours (one generation); P. falciparum luciferase growth in erythrocytes, 48 h; Potency, µM (titrated, usually from 28.7 µM), without a hit: top-dose activity change, negative = inhibition, usual class: inhibitors; 310,000 compounds, 5.9% hits; AID 504832; note: potency is the fitted concentration of half-maximal effect; % is set by controls: 0 for no effect and ±100 for the full control effect
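Cell-based growth assay: transgenic P. falciparum expressing firefly luciferase, cultured in red cells within RPMI 1640 containing 0.5% w/v Albumax, 24 mM bicarbonate and gentamycin. A drop in luciferase activity indicates inhibition.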
Active calls of the source: *; [ ] = dose if it differs, or a comment. Shown are actives, neighbours in structure and some others; about 21% of the full set was active somewhere. Unless noted, calls come from the whole dose curve; as a rule, active = well fitted curve in the direction sought with a large enough effect; inconclusive = small, poorly fitted or top-dose-only effect, or another doubt; inactive = no such curve, though single readings can be large; an effect the other way counts as inactive or inconclusive.

`C=C1CCN(C(CC(C)C)C(=O)NN2CCOCC2)S(=O)(=O)c2ccccc21` (stereo not drawn) gave CHX counter -3 and Shiga inhibitor 7.
Screening C/C(=N\NC(=O)COc1ccc(C(C)(C)C)cc1)c1ccc(-n2ccnc2)cc1 returned Pf growth 96h 10µM*, CHX counter 31*, HCV inhibitor -27%, Shiga inhibitor 31, AMA1 RON2 block 0%[11.6 µM] and Pf growth 48h -78%.
`O=C(O)C(Cc1cn[nH]n1)=NO` gave Pf growth 96h 23%, CHX counter -7, HCV inhibitor -18%, Shiga inhibitor -9, AMA1 RON2 block 11% and Pf growth 48h 3%.
`Cc1ccc(C2c3c(oc4cc(C)c(C)cc4c3=O)C(=O)N2CCCN2CCOCC2)cc1` (stereo not drawn) gave Pf growth 96h inconclusive, CHX counter -2, HCV inhibitor -4%, Shiga inhibitor -4, AMA1 RON2 block 5% and Pf growth 48h 5.2µM*.
`CC(=O)N/N=C/C1=CCC2CC1C2(C)C` (stereo not drawn) gave Pf growth 96h 7%, CHX counter 3, HCV inhibitor 12%, Shiga inhibitor -6, AMA1 RON2 block 0% and Pf growth 48h -5%.
Screening N#Cc1c(N2CCCCC2)nc(N2CCCCC2)c2c1CCN(Cc1ccccc1)C2 returned Pf growth 96h 98%, CHX counter -5, HCV inhibitor inconclusive, Shiga inhibitor -2, AMA1 RON2 block -13% and Pf growth 48h 3.7µM*.
For Cc1cc(C)c(C(=O)N2CCCC(N3CCN(c4ccc(F)cc4)CC3)C2)o1 (stereo not drawn) the results were Pf growth 96h 7%, CHX counter 7, HCV inhibitor inconclusive, Shiga inhibitor -1, AMA1 RON2 block -17% and Pf growth 48h inconclusive.
Screening CCOC(=O)C1=C(C(=O)OCC)N(Cc2ccccc2)CCC1=O returned HCV inhibitor 15% and AMA1 RON2 block 7%.
`CCOC(=O)c1sc(NC(=O)CN2C(=O)NC3(CC(C)CC(C)(C)C3)C2=O)cc1C` (stereo not drawn) gave Pf growth 96h 3.7µM*, HCV inhibitor 11µM*, AMA1 RON2 block -1% and Pf growth 48h 2.6µM*.
COc1ccc(C(=O)Nc2cccc(-c3ccc4nncn4n3)c2)cc1 was read as Pf growth 96h 20%, CHX counter 13, HCV inhibitor -17%, Shiga inhibitor 29, AMA1 RON2 block -7% and Pf growth 48h 33%.
COc1cc(/C=C/C(=O)O)ccc1OS(=O)(=O)c1ccc(C)cc1 was read as Pf growth 96h 2%, CHX counter 0, HCV inhibitor 22%, Shiga inhibitor 20, AMA1 RON2 block -5% and Pf growth 48h -16%.
Screening COc1ccc2c(c1)CC/C(=C\C=C\c1ccccc1)C2=O returned Pf growth 96h inconclusive, CHX counter 25*, HCV inhibitor inconclusive, Shiga inhibitor 44*, AMA1 RON2 block -18% and Pf growth 48h inconclusive.
O=C(CSc1ccccc1)N1CCN(c2ccccc2)CC1 was read as Pf growth 96h inconclusive, CHX counter 17, HCV inhibitor -2%, Shiga inhibitor 85*, AMA1 RON2 block -14% and Pf growth 48h 14%.
`O=C(Nc1cc(Cl)ccc1C(=O)O)c1ccc(CN2C(=O)c3ccccc3C2=O)cc1` gave HCV inhibitor inconclusive and AMA1 RON2 block 0%.
`CCCCCCN(C(=O)CCCCCN1C(=O)NC(c2ccc(C(C)(C)C)cc2)C(C(=O)OCc2ccccc2)=C1C)C(C(=O)NCCCC)c1ccc(OCC(=O)OC)c(C(=O)OC)c1` (stereo not drawn) gave Pf growth 96h 2.1µM*, CHX counter -3, Shiga inhibitor -3 and Pf growth 48h 2.1µM*.
Cn1c(=O)c2sccc2n2c(CCCC(=O)NCc3ccco3)nnc12 was read as Pf growth 96h inconclusive, CHX counter -5, HCV inhibitor 16%, Shiga inhibitor -14, AMA1 RON2 block inconclusive and Pf growth 48h 2%.
Screening O=C(Nc1ccc(C(F)(F)F)cc1)OC1CN2CCC1CC2 (stereo not drawn) returned Pf growth 96h inconclusive, CHX counter 32*, HCV inhibitor inconclusive, Shiga inhibitor 55*, AMA1 RON2 block 8% and Pf growth 48h inconclusive.
`Cc1ccc(NC(=O)C2CCN(S(=O)(=O)c3cccs3)CC2)cc1C` gave Pf growth 96h inconclusive, CHX counter 1, HCV inhibitor inconclusive, Shiga inhibitor 23 and AMA1 RON2 block 36%.
CCOc1ccc(OCCC(=O)N(CCOC)c2c(N)n(Cc3ccccc3)c(=O)[nH]c2=O)cc1 was read as HCV inhibitor 5% and AMA1 RON2 block -7%.
`CCN1CCN(CCNC(=O)C2CCCN(Cc3nc(-c4cccc(Cl)c4)oc3C)C2)CC1` (stereo not drawn) gave Pf growth 96h -23%, CHX counter -5, HCV inhibitor 10µM*, Shiga inhibitor -11 and AMA1 RON2 block -5%.
Screening CC1CN(c2ccc([N+](=O)[O-])cc2Cl)CCN1S(C)(=O)=O (stereo not drawn) returned Pf growth 96h 61%, CHX counter -3, HCV inhibitor -21%, Shiga inhibitor -2, AMA1 RON2 block -8% and Pf growth 48h 3.3µM*.
`CCOC(=O)CSc1nc2c(sc3ccc([N+](=O)[O-])cc32)c(=O)n1Cc1ccco1` gave Pf growth 96h 33%, CHX counter 32*, HCV inhibitor 6.3µM*, Shiga inhibitor 43*, AMA1 RON2 block 9% and Pf growth 48h 6.6µM*.
For CC(C)c1nc2cc(C(=O)N(C)Cc3ccc(F)cc3)ccc2o1 the results were Pf growth 96h inconclusive, CHX counter 43*, HCV inhibitor 7%, Shiga inhibitor 80*, AMA1 RON2 block -6% and Pf growth 48h 9%.
`Cc1cccc(CN2CCN(C(=O)CN(C)C(C)C(=O)Nc3ccc(C(N)=O)cc3)CC2)c1` (stereo not drawn) gave Pf growth 96h -16%, HCV inhibitor -13%, AMA1 RON2 block -9% and Pf growth 48h -16%.
`CCOC(=O)c1c(/N=C/N(C)C)sc(C=O)c1-c1ccccc1` gave Pf growth 96h 1%, CHX counter -2, HCV inhibitor -11%, Shiga inhibitor -12, AMA1 RON2 block -1% and Pf growth 48h -20%.
Screening CCN(CC)c1ccc(CNCc2cccs2)cc1 returned Pf growth 96h -14%, CHX counter 20*, HCV inhibitor inconclusive, Shiga inhibitor 59, AMA1 RON2 block inconclusive and Pf growth 48h 14%.
`COc1cc(SC)ccc1C(=O)Nc1ccon1` gave Pf growth 96h inconclusive, CHX counter 34*, HCV inhibitor inconclusive, Shiga inhibitor 60*, AMA1 RON2 block -15% and Pf growth 48h 109%.
CC(=O)c1ccc(OCc2cc(C(=O)N(C)Cc3ncc(C)[nH]3)no2)cc1 was read as Pf growth 96h inconclusive, CHX counter 3, Shiga inhibitor -6, AMA1 RON2 block 0% and Pf growth 48h 0%.
`COc1ccccc1/C=C/c1nc2ccc(OC(C)=O)cc2c(=O)o1` gave Pf growth 96h 1.7µM*, CHX counter -4, HCV inhibitor 26%, Shiga inhibitor -10, AMA1 RON2 block 0% and Pf growth 48h 2%.

Source: PubChem
